Assay results: PubChem BioAssay (EPA / NIEHS)
Results filed as inconclusive are left out. Calls of active or inactive are those of the source. The calls were made as follows, unless noted: active = hit-call score of the fitted dose curve at least 0.9, where 1 is the maximum; inactive = score below 0.9.

Columns and labels:
[1] = molecular target: Transcription factor Sp1 (Homo sapiens) (UniProt P08047); assay: ATG_Sp1_CIS: Attagene CIS-FACTORIAL HepG2 Assay for human Specificity Protein 1 (Sp1) (AID 2282961); conditions: HepG2 Sp1 cis-reporter transcription, actives raise or lower the signal
Transcription factor Sp1 (Homo sapiens), sequence (P08047 whole entry, looked up): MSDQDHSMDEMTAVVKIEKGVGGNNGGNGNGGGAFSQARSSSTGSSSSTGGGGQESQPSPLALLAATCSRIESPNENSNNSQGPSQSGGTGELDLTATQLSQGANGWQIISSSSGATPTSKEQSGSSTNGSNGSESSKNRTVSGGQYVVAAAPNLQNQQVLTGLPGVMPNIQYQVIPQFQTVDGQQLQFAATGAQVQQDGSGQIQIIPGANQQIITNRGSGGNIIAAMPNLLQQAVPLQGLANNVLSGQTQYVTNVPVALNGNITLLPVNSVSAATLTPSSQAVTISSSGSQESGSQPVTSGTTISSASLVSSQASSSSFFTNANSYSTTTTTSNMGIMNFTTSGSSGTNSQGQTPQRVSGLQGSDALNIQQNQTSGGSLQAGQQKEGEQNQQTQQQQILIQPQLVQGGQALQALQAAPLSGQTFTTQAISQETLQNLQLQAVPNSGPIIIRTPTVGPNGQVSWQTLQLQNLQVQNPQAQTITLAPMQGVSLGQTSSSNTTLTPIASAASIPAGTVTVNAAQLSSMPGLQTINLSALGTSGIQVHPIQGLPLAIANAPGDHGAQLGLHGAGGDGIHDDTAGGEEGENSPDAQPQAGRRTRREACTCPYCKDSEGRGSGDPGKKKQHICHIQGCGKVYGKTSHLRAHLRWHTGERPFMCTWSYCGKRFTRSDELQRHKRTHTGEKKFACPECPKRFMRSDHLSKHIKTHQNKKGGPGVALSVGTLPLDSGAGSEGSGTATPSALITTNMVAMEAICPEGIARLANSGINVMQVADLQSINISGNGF
Procedure, shortened: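 Measures mRNA induction of an Sp1-linked reporter in HepG2 cells 24 h post-dosing. Multiplexed reporters read by RT-PCR and capillary electrophoresis; DMSO serves as negative control and baseline.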

[2] = ATG_SREBP_CIS: Attagene CIS-FACTORIAL HepG2 Assay for human Sterol Regulatory Element Binding (SREBP) (AID 2282962); conditions: HepG2 Attagene cis-factorial SREBP reporter, mRNA; actives raise or lower the signal
Procedure, shortened: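 HepG2 cells transiently transfected with multiplexed cis-promoter reporter units sensing endogenous transcription factors; reporter mRNA measured 24 h after dosing by RT-PCR, 6-FAM labeling, HpaI digestion and capillary electrophoresis. Bidirectional fit versus DMSO.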

[3] = molecular target: Signal transducer and activator of transcription 3 (Homo sapiens) (UniProt P40763); assay: ATG_STAT3_CIS: Attagene CIS-FACTORIAL HepG2 Assay for human Signal Transducer and Activator of Transcription 3 (STAT3) (AID 2282963); conditions: HepG2, Attagene cis-factorial STAT3 reporter transcription; actives raise or lower the signal
Signal transducer and activator of transcription 3 (Homo sapiens), sequence (P40763 whole entry, looked up): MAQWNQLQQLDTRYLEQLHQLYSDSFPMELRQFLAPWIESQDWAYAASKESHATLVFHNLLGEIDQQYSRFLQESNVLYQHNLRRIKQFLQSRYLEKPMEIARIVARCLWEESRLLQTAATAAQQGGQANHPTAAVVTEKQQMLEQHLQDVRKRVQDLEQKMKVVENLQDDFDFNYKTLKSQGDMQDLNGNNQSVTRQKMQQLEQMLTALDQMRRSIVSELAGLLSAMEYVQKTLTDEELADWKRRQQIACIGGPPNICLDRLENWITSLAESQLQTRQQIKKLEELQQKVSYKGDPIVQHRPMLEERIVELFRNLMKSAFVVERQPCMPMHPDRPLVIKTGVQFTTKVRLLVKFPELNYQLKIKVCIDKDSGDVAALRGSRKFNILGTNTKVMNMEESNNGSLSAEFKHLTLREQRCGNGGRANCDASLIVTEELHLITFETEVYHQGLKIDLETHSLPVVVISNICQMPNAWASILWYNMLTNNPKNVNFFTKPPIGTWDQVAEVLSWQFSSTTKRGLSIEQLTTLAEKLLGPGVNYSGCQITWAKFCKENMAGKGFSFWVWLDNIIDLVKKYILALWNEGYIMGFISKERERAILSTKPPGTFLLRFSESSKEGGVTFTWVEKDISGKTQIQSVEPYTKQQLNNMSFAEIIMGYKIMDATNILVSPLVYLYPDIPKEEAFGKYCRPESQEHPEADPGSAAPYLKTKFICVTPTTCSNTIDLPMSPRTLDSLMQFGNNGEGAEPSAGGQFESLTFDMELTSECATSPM
Procedure, shortened: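 After a 24 h compound incubation, total RNA from MRTU-transfected HepG2 cells was converted to cDNA and reporter sequences PCR-amplified, labelled and profiled by capillary electrophoresis. Gain and loss of signal were referenced to DMSO.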

[4] = ATG_TA_CIS: Attagene CIS-FACTORIAL HepG2 Assay for human TA Basal Promoter (AID 2282964); conditions: HepG2 Attagene CIS-factorial TA basal promoter reporter; actives raise or lower the signal
Procedure, shortened: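 Transfected HepG2, 24 h compound exposure; RNA → RT-PCR → FAM primer extension → HpaI cut → CE fluorescence. Gain/loss-of-signal fitted against DMSO negative control. Background-control readout.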

[5] = ATG_TCF_b_cat_CIS: Attagene CIS-FACTORIAL HepG2 Assay for human T-Cell-Factor with beta-catenin (TCF/b-cat) (AID 2282965); conditions: HepG2 TCF/beta-catenin cis-reporter transcription, actives raise or lower the signal
Procedure, shortened: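 Endogenous transcription factor activity is captured through cis-promoter reporter constructs transiently introduced into human HepG2 liver cells. Induced reporter mRNA is measured after 24 h and fitted bidirectionally relative to DMSO.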

[6] = ATG_TAL_CIS: Attagene CIS-FACTORIAL HepG2 Assay for human TAL Basal Promoter (AID 2282966); conditions: HepG2 Attagene cis-factorial TAL promoter reporter; actives raise or lower the signal;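 also: background control endpoint measuring basal TAL promoter reporter mRNA not a specific factor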
Procedure, shortened: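 Readout: reporter mRNA, fluorescence by CE. System: HepG2, transient multi-reporter transfection, endogenous TF activity. Exposure: 24 h. Analysis: bidirectional, DMSO-normalized; background control.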

[7] = ATG_TGFb_CIS: Attagene CIS-FACTORIAL HepG2 Assay for human Transforming Growth Factor (TGF) (AID 2282967); conditions: HepG2 Attagene CIS TGFb reporter, mRNA transcription; actives raise or lower the signal
Procedure, shortened: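 Readout: fluorescently labeled reporter cDNA fragments resolved by capillary electrophoresis after RT-PCR. Transfected HepG2 cells dosed for 24 h; endogenous TF activity at TGFB1-linked cis element; gain or loss fitted relative to DMSO.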

[8] = ATG_VDRE_CIS: Attagene CIS-FACTORIAL HepG2 Assay for human Vitamin D Receptor Element (VDRE) (AID 2282968); conditions: HepG2 VDRE cis-reporter transcription, actives raise or lower the signal
Procedure, shortened: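 In transiently transfected HepG2 liver cells, gain or loss of reporter mRNA after 24 h exposure is scored relative to DMSO, using fluorescence detection by capillary electrophoresis of RT-PCR products.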

[9] = molecular target: Nuclear receptor subfamily 1 group I member 3 (Homo sapiens) (UniProt Q14994); assay: ATG_CAR_TRANS: Attagene TRANS-FACTORIAL HepG2 Assay for human Constitutive Androstane Receptor (CAR) (AID 2282969; active = hit-call score of the fitted dose curve at least 0.9, where 1 is the maximum;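 also: activators raise reporter mRNA above DMSO so AC50 marks induction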); conditions: HepG2 Attagene TRANS-FACTORIAL CAR reporter
Nuclear receptor subfamily 1 group I member 3 (Homo sapiens), sequence (Q14994 whole entry, looked up, the tested form may be a part): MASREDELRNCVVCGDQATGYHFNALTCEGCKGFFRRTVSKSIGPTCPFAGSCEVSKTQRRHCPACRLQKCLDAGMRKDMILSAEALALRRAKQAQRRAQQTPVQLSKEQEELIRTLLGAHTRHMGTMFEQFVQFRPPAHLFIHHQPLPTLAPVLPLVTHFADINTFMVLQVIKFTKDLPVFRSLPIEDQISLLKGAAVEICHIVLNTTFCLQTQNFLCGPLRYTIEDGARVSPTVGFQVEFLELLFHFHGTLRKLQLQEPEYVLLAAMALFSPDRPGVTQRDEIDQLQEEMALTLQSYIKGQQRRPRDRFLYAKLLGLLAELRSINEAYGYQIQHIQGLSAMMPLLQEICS
Procedure, shortened: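 Readout is reporter mRNA induction, quantified by fluorescent primer extension and capillary electrophoresis after RT-PCR. Cells were HepG2 transiently carrying chimeric NR-Gal4 constructs with GAL4-UAS reporters, treated for 24 h; activity scored upward from DMSO.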

[10] = molecular target: Estrogen receptor (Homo sapiens) (UniProt P03372); assay: ATG_ERa_TRANS: Attagene TRANS-FACTORIAL HepG2 Assay for human Estrogen Receptor alpha (ERa) (AID 2282970; active = hit-call score of the fitted dose curve at least 0.9, where 1 is the maximum); conditions: HepG2 Attagene TRANS ERa GAL4 reporter, mRNA
Estrogen receptor (Homo sapiens), sequence (P03372 whole entry, looked up, the tested form may be a part): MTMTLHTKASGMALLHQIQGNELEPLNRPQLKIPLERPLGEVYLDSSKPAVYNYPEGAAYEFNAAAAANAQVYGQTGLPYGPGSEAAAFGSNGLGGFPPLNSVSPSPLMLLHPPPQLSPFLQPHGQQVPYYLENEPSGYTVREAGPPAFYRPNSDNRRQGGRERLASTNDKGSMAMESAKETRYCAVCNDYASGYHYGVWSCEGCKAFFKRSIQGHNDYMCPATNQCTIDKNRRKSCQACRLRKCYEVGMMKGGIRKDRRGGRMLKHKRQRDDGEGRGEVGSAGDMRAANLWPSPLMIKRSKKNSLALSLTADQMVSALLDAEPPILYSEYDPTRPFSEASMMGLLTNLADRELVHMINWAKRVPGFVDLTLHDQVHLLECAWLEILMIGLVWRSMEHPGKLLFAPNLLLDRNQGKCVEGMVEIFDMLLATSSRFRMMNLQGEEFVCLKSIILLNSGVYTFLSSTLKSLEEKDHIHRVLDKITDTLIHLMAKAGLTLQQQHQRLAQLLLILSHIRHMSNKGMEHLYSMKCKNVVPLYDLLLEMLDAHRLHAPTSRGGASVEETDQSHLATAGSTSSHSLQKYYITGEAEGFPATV
Procedure, shortened: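 Transactivation via ERa-Gal4 chimera in HepG2; 24 hour incubation; reporter mRNA detected by fluorescence RT-PCR and capillary electrophoresis.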

Row | Structure (SMILES) | outcome [1] | outcome [2] | outcome [3] | outcome [4] | outcome [5] | outcome [6] | AC50 [7] | AC50 [8] | outcome [9] | AC50 [10] | outcome [7] | outcome [8] | outcome [10] | AC50 [1] | AC50 [3] | AC50 [4] | AC50 [2] | AC50 [5]
1 | CCCSP(=S)(OCC)Oc1ccc(SC)cc1 (centres undefined) | inactive | inactive | inactive | inactive | inactive | inactive | 100 µM (active) | 4.63 µM (active) | inactive | 4.92 µM (active) |  |  |  |  |  |  |  | 
2 | C=C(C)C(=O)OCCCCOC(=O)C(=C)C | inactive | inactive | inactive | inactive | inactive | inactive |  |  |  |  | inactive | inactive | inactive |  |  |  |  | 
3 | CC(C)O.CC(C)O.OCCN(CCO)CCO.OCCN(CCO)CCO.[Ti] | inactive | inactive | inactive | inactive | inactive | inactive |  |  | inactive |  | inactive |  |  |  |  |  |  | 
4 | [F][Sn]([c]1ccccc1)([c]1ccccc1)[c]1ccccc1 |  | inactive |  |  | inactive | inactive |  | 0.332 µM (active) |  |  | inactive |  | inactive | 0.303 µM (active) | 0.597 µM (active) | 0.58 µM (active) |  | 
5 | O=[N+]([O-])c1c2ccccc2cc2ccccc12 | inactive | inactive | inactive | inactive | inactive | inactive |  |  | inactive | 5.59 µM (active) | inactive | inactive |  |  |  |  |  | 
6 | CC(C)[C@@H](Nc1ccc(C(F)(F)F)cc1Cl)C(=O)OC(C#N)c1cccc(Oc2ccccc2)c1 (some centres undefined) | inactive | inactive | inactive | inactive | inactive | inactive |  | 0.734 µM (active) | inactive |  | inactive |  | inactive |  |  |  |  | 
7 | CCCCN(CCCC)C(=S)S | inactive |  | inactive | inactive |  | inactive |  | 24.3 µM (active) |  |  | inactive |  | inactive |  |  |  | 128 µM (active) | 166 µM (active)
8 | CCOC(=O)CCN(SN(C)C(=O)Oc1cccc2c1OC(C)(C)C2)C(C)C | inactive |  | inactive | inactive | inactive | inactive |  |  | inactive |  | inactive |  | inactive |  |  |  | 100 µM (active) | 
9 | CNC(=O)O/N=C/C(C)(C)S(C)(=O)=O | inactive | inactive | inactive | inactive | inactive | inactive |  |  | inactive |  | inactive |  |  |  |  |  |  | 
10 | O=S(=O)(C(Cl)(Cl)Cl)C(Cl)(Cl)Cl |  |  | inactive |  |  | inactive |  | 16.7 µM (active) |  |  | inactive |  | inactive | 11.1 µM (active) |  | 16.9 µM (active) | 16.8 µM (active) | 7.46 µM (active)
11 | C=CCCl | inactive | inactive | inactive | inactive | inactive | inactive |  |  | inactive |  | inactive | inactive | inactive |  |  |  |  | 
12 | CCCSP(=S)(OCC)Oc1ccc(Cl)cc1Cl (centres undefined) | inactive | inactive | inactive | inactive | inactive | inactive | 137 µM (active) |  | inactive | 2.91 µM (active) |  | inactive |  |  |  |  |  | 
13 | CCNc1nc(NCC)nc(SC)n1 | inactive | inactive | inactive | inactive | inactive | inactive |  |  | inactive |  | inactive | inactive | inactive |  |  |  |  | 
14 | O=[N+]([O-])c1ccc(Nc2ccccc2)cc1 | inactive | inactive | inactive | inactive | inactive | inactive |  | 19.2 µM (active) |  |  | inactive |  | inactive |  |  |  |  | 
15 | O=NN1CCOCC1 | inactive | inactive | inactive | inactive | inactive | inactive |  |  |  |  | inactive | inactive | inactive |  |  |  |  | 
16 | CCCCCCCCCCBr | inactive | inactive | inactive | inactive | inactive | inactive |  |  |  | 33.3 µM (active) | inactive | inactive |  |  |  |  |  | 
17 | Cc1ccc(CCl)cc1 | inactive | inactive | inactive | inactive | inactive | inactive |  |  | inactive |  | inactive | inactive | inactive |  |  |  |  | 

Row | Structure (SMILES) | outcome [1] | outcome [2] | outcome [3] | outcome [4] | outcome [5] | outcome [6] | AC50 [7] | AC50 [8] | outcome [9] | AC50 [10] | outcome [7] | outcome [8] | outcome [10] | AC50 [1] | AC50 [3] | AC50 [4] | AC50 [2] | AC50 [5]
18 | O=c1[nH]c2ccccc2n1C1CCN(CCCC(c2ccc(F)cc2)c2ccc(F)cc2)CC1 | inactive |  | inactive | inactive | inactive | inactive |  |  |  |  | inactive | inactive | inactive |  |  |  | 3.71 µM (active) | 
19 | CCOP(=S)(OCC)SCS(=O)(=O)C(C)(C)C | inactive | inactive | inactive | inactive | inactive | inactive |  |  | inactive |  | inactive | inactive | inactive |  |  |  |  | 
20 | Nc1ncn[nH]1 | inactive | inactive | inactive | inactive | inactive | inactive |  |  | inactive |  | inactive |  |  |  |  |  |  | 
21 | CCCCOC(=O)COC(=O)c1ccccc1C(=O)OCCCC | inactive | inactive | inactive | inactive | inactive | inactive |  |  | inactive |  | inactive |  | inactive |  |  |  |  | 
22 | CC(C)(c1ccc(O)c(-c2ccccc2)c1)c1ccc(O)c(-c2ccccc2)c1 | inactive | inactive | inactive | inactive | inactive | inactive |  | 2.93 µM (active) | inactive |  | inactive |  | inactive |  |  |  |  | 
23 | COC(F)(C(F)(F)C(F)(F)F)C(F)(C(F)(F)F)C(F)(F)F (centres undefined) | inactive | inactive | inactive | inactive | inactive | inactive |  |  | inactive |  | inactive | inactive | inactive |  |  |  |  | 
24 | CN(CCCC(O)c1cccnc1)N=O (centres undefined) | inactive | inactive | inactive | inactive | inactive | inactive |  |  |  |  | inactive | inactive | inactive |  |  |  |  | 
25 | O=S1OC[C@@H]2[C@H](CO1)[C@]1(Cl)C(Cl)=C(Cl)[C@@]2(Cl)C1(Cl)Cl (some centres undefined) | inactive | inactive | inactive | inactive | inactive | inactive |  | 6.07 µM (active) | inactive | 3.77 µM (active) | inactive |  |  |  |  |  |  | 
26 | O=NN1CCCCCCC1 | inactive | inactive | inactive | inactive | inactive | inactive |  |  | inactive |  | inactive |  | inactive |  |  |  |  | 
27 | Nc1c(Oc2ccccc2)cc(O)c2c1C(=O)c1ccccc1C2=O | inactive | inactive | inactive | inactive | inactive | inactive |  | 15 µM (active) | inactive | 7.82 µM (active) | inactive |  |  |  |  |  |  | 
28 | CCOP(=S)(OCC)Oc1ccc(Cl)cc1Cl | inactive | inactive | inactive | inactive | inactive | inactive |  | 13.9 µM (active) | inactive | 7.91 µM (active) | inactive |  |  |  |  |  |  | 
29 | CCCCCCCCCCCCc1cccc(S(=O)(=O)O)c1 | inactive | inactive | inactive | inactive | inactive | inactive |  |  | inactive |  | inactive |  |  |  |  |  |  | 
30 | C=CCN=C=S | inactive | inactive | inactive | inactive | inactive | inactive |  |  | inactive |  | inactive | inactive | inactive |  |  |  |  | 
31 | C=C(C)C(=O)OCC(CC)CCCC (centres undefined) | inactive | inactive | inactive | inactive | inactive | inactive |  |  |  |  |  | inactive | inactive |  |  |  |  | 
32 | C#CCO | inactive | inactive | inactive | inactive | inactive | inactive |  |  | inactive |  |  | inactive |  |  |  |  |  | 
33 | O=[N+]([O-])c1cccc2ccccc12 | inactive | inactive | inactive | inactive | inactive | inactive |  |  |  | 39.9 µM (active) | inactive |  |  |  |  |  |  | 
